The target in experiment [1] is RAC-alpha serine/threonine-protein kinase (Homo sapiens) (UniProt P31749). The settings on record: at 0.1 µM.
Experiment [2] shares this target. The following applies: at 1 µM.
The target in experiment [3] is RAC-beta serine/threonine-protein kinase (Homo sapiens) (UniProt P31751). The following applies: at 0.1 µM.
Experiment [4] has the same target. The following applies: at 1 µM.
For experiment [5], the target named is RAC-gamma serine/threonine-protein kinase (Homo sapiens) (UniProt Q9Y243). The following applies: at 0.1 µM.
For experiment [6] the target is unchanged. The following applies: at 1 µM.
Experiment [7] deals with G protein-coupled receptor kinase 6 (Homo sapiens) (UniProt P43250). The settings on record: at 0.1 µM.
The target is the same in experiment [8]. The settings on record: at 1 µM.
The target of experiment [9] is T1, Rhodopsin kinase GRK7 (Homo sapiens) (UniProt Q8WTQ7).
T1 sequence (whole entry): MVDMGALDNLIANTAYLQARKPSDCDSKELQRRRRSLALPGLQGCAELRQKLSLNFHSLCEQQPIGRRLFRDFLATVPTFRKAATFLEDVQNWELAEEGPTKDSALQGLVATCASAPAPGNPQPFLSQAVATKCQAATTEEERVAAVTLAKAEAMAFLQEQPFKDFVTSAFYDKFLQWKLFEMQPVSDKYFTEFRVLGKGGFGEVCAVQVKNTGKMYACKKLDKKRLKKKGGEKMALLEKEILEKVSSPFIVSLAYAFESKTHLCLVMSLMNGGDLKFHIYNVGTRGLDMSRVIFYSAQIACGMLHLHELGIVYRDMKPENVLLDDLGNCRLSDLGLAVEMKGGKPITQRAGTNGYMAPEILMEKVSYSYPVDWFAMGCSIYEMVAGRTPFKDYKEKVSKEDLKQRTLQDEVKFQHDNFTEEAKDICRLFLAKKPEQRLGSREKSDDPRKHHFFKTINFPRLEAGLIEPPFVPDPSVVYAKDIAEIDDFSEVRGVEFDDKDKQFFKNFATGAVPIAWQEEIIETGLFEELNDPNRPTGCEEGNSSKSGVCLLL
The following applies: at 0.1 µM.

Experiment [10] concerns the target T1, Rhodopsin kinase GRK7 (Homo sapiens). The following applies: at 1 µM.
In experiment [11] the target is Serine/threonine-protein kinase MRCK alpha (Homo sapiens) (UniProt Q5VT25). The following applies: at 0.1 µM.
For experiment [12] the target is unchanged. The settings on record: at 1 µM.
The target of experiment [13] is Serine/threonine-protein kinase MRCK beta (Homo sapiens) (UniProt Q9Y5S2). The following applies: at 0.1 µM.
Experiment [14] has the same target. The settings on record: at 1 µM.
Experiment [15] deals with Ribosomal protein S6 kinase alpha-5 (Homo sapiens) (UniProt O75582). The following applies: at 0.1 µM.
The target is the same in experiment [16]. The following applies: at 1 µM.
The target in experiment [17] is Ribosomal protein S6 kinase alpha-4 (Homo sapiens) (UniProt O75676). The settings on record: at 0.1 µM.
For experiment [18] the target is unchanged. The settings on record: at 1 µM.
The target of experiment [19] is Ribosomal protein S6 kinase beta-1 (Homo sapiens) (UniProt P23443). The settings on record: at 0.1 µM.
The target is the same in experiment [20]. The following applies: at 1 µM.

Serine/threonine-protein kinase MRCK alpha (Homo sapiens), sequence (Q5VT25 whole entry): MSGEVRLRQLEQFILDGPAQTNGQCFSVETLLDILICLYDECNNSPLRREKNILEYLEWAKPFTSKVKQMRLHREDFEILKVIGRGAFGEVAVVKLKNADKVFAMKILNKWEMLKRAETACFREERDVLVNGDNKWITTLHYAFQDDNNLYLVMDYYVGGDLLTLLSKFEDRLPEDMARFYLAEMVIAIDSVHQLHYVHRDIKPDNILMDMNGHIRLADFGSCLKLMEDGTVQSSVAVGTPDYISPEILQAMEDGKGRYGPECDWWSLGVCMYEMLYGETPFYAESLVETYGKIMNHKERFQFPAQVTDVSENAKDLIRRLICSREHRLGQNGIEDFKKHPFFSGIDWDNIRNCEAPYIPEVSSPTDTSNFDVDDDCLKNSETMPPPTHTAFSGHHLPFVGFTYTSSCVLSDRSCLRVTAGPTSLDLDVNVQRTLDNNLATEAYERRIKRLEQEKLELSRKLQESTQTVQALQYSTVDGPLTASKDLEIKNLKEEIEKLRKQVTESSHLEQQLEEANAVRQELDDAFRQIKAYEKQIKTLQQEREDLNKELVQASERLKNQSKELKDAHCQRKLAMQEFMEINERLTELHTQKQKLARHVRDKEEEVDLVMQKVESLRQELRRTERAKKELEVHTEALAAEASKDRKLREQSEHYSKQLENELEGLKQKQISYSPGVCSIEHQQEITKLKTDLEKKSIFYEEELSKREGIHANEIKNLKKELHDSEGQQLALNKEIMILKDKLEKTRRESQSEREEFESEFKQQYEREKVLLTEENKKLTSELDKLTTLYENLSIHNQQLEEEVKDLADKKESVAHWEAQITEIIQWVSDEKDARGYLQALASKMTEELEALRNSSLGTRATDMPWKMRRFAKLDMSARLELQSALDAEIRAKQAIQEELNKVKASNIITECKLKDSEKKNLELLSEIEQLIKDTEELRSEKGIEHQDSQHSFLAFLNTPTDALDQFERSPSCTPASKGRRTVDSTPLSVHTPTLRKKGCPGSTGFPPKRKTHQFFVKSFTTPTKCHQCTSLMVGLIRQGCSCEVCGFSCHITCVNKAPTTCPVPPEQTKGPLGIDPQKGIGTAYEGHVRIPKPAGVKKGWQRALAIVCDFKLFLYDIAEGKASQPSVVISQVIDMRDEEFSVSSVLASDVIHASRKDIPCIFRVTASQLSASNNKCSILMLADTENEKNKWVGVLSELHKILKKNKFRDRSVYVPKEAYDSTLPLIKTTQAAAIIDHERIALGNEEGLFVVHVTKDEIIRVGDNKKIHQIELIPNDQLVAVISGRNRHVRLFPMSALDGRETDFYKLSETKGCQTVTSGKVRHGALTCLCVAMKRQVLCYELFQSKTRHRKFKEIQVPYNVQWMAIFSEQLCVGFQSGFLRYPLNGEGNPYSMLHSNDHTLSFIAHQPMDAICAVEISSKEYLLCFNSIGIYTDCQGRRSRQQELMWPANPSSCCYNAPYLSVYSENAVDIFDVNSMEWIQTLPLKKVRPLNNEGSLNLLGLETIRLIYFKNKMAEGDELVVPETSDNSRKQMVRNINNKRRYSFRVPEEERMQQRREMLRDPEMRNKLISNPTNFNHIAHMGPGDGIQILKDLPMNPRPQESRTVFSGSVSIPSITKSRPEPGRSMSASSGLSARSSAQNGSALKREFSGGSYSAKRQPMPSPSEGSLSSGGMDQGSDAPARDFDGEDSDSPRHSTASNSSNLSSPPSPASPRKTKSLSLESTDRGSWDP
Ribosomal protein S6 kinase alpha-4 (Homo sapiens), sequence (O75676 whole entry, looked up): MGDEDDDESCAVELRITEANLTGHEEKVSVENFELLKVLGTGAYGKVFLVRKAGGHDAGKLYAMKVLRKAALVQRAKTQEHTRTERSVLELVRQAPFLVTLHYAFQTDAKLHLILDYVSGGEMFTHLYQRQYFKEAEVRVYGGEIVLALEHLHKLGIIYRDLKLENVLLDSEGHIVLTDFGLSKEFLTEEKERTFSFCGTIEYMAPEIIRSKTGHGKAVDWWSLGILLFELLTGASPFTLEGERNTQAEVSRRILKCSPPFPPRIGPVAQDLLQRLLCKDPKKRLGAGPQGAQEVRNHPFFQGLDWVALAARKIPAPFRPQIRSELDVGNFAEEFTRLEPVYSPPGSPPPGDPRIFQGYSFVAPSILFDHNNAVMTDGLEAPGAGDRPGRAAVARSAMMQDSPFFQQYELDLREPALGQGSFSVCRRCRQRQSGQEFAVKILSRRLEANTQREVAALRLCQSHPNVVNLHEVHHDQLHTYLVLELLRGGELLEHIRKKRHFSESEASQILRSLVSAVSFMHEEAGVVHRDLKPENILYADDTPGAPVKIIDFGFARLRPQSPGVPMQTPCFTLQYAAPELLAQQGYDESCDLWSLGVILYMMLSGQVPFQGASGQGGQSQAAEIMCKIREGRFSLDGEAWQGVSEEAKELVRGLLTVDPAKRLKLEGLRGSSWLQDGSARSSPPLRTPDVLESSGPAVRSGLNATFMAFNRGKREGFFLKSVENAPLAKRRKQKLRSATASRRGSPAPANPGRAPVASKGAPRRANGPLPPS
RAC-beta serine/threonine-protein kinase (Homo sapiens), sequence (P31751 whole entry): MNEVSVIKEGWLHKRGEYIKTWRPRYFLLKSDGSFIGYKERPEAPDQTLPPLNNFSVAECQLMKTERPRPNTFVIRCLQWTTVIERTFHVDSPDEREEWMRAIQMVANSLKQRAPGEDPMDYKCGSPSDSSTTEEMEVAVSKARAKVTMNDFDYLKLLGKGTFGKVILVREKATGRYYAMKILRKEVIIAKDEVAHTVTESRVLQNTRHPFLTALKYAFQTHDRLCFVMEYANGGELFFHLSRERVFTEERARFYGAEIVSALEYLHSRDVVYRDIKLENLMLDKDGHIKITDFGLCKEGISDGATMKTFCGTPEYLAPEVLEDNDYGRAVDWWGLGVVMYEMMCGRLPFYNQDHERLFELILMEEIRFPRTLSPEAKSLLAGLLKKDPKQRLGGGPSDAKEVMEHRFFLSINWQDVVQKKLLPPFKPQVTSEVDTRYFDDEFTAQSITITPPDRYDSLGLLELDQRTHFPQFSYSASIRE
RAC-gamma serine/threonine-protein kinase (Homo sapiens), sequence (Q9Y243 whole entry): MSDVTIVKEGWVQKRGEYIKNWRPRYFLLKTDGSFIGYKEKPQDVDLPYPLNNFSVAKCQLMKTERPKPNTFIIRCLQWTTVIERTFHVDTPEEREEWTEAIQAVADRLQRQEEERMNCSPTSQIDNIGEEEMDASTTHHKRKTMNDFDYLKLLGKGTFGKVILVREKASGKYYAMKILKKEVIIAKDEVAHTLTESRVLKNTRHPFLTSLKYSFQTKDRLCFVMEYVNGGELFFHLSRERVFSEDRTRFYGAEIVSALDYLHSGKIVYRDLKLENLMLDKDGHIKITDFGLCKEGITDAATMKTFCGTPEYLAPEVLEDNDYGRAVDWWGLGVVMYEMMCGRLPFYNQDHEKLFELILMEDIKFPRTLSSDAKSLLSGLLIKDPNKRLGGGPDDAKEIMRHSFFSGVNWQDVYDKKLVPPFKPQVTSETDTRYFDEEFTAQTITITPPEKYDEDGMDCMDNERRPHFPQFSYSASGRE
Ribosomal protein S6 kinase alpha-5 (Homo sapiens), sequence (O75582 whole entry, looked up): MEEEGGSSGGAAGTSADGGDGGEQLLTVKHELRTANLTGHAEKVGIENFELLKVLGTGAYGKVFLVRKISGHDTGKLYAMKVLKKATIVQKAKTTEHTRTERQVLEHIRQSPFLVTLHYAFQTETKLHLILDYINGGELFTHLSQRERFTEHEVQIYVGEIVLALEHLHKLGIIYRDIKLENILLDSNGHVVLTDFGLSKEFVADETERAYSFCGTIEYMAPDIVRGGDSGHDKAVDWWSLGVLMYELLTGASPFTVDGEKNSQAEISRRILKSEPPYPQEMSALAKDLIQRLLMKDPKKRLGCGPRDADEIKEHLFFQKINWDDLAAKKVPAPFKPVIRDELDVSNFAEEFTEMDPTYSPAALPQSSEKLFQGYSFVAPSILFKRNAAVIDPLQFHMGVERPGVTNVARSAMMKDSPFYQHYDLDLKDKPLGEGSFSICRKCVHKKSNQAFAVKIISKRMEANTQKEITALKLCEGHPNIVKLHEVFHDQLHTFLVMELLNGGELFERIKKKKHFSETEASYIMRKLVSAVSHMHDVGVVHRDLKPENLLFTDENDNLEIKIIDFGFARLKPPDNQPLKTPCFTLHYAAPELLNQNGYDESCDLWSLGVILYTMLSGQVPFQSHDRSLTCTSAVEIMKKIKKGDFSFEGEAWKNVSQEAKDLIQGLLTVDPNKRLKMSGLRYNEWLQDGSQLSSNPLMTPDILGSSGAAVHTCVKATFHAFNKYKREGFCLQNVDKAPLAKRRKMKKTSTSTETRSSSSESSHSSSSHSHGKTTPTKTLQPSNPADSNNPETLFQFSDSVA
RAC-alpha serine/threonine-protein kinase (Homo sapiens), sequence (P31749 whole entry): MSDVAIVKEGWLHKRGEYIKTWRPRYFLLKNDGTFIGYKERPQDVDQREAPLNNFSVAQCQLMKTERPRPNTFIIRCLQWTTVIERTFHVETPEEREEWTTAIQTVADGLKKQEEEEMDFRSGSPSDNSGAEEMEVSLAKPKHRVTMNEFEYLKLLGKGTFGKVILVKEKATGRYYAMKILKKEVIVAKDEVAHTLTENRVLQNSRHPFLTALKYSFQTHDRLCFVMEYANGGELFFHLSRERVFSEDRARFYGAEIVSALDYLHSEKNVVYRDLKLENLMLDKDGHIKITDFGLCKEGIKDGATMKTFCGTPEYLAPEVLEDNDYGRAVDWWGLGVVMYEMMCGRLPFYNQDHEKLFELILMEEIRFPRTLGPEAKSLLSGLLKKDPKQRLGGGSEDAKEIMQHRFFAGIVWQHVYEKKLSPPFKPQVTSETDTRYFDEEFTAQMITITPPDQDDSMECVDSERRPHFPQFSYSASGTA

By inhibition is commonly meant the relative decrease from the control value, in per cent. For the molecule `O=C(Nc1n[nH]c2nc(-c3ccc(O)cc3)c(Br)cc12)C1CC1`, the inhibition worked out at 0.84% in experiment [1]; 2.07% in [2]; 2.21% in experiment [3]; 3.12% in [4]; 3.32% in experiment [5]; 12.5% in experiment [6]. The inhibition is 11.6% in experiment [7]; 32.6% in [8]; 5.77% in experiment [9]; 17.4% in experiment [10]; 1.56% in experiment [11]; 13.5% in [12]. Besides, the inhibition turned out to be 1.77% in [13]; 15.5% in [14]; 5.22% in experiment [15]; 13.6% in experiment [16]; 2.78% in experiment [17]; 6.3% in experiment [18]. Besides, the inhibition in [19] was 2.07%; in experiment [20] it was 6.85%.
In the case of `COc1cc(Nc2ncc3c(C)nc(-c4cccc(C(F)(F)F)c4)n3n2)cc(OC)c1OC`, the inhibition in [1] worked out at 0.55%; in [2], 0.77%; in experiment [3] it was 1.62%; in [4] it was 1.52%; in [5], 1.12%; in experiment [6], 1.21%. Besides, the inhibition is 1.33% in [7]; 4.77% in experiment [8]; 3.66% in experiment [9]; 6.59% in experiment [10]; -0.66% in experiment [11]; 4.12% in experiment [12]. Further, the inhibition in [13] was -1.16%; in experiment [14], -0.4%; in [15], 2.79%; in experiment [16] it was 5.2%; in experiment [17], 2.89%; in experiment [18], 8.48%. Further, the inhibition in experiment [19] is 2.17%; in experiment [20] it was 5.51%.
For the molecule `O=C(Nc1n[nH]c2cc(-c3cc(F)ccc3F)ccc12)C1CC1`, the inhibition in experiment [1] was found to be 0.77%; in experiment [2] it was 0.09%; in [3], 1.23%; in experiment [4], 1.89%; in [5] it was 1.03%; in experiment [6] it was 2.68%. Also, the inhibition was 2.61% in [7]; 3.76% in experiment [8]; 1.22% in experiment [9]; 6.2% in [10]; -0.78% in experiment [11]; -3.13% in [12]. In addition, the inhibition was -0.23% in [13]; -0.47% in experiment [14]; 1.91% in experiment [15]; 1.12% in [16]; 1.8% in experiment [17]; 3.08% in experiment [18]. Further, the inhibition in [19] was 1.01%; in experiment [20] it was 1.58%.
Turning to `CS(=O)(=O)CCNCc1cc(-c2cc3c(Nc4ccc(OCc5cccc(F)c5)c(Cl)c4)ncnc3s2)cs1`, the inhibition in experiment [1] was 0.79%; in experiment [2], 0.35%; in experiment [3], 0.7%; in experiment [4] it was 1.93%; in [5], 1.15%; in experiment [6], 3.27%. Moreover, the inhibition is 6.28% in [7]; 6.32% in [8]; 8.59% in experiment [9]; 4.24% in [10]; 2.36% in [11]; 5.45% in experiment [12]. For the same molecule, the inhibition in [13] is -0.63%; in experiment [14], 2.8%; in [15], 2.17%; in experiment [16], 1.79%; in experiment [17], 3.41%; in [18] it was 4.94%. The inhibition came to 2.17% in experiment [19] and 4.75% in [20].
`CS(=O)(=O)CCNCc1ccc(-c2ccc3ncnc(Nc4ccc(OCc5ccccc5)c(Br)c4)c3c2)o1`: the inhibition was -2.58% in [1]; -2.2% in experiment [2]; -3.3% in experiment [3]; -3.04% in experiment [4]; -3.44% in experiment [5]; -0.54% in experiment [6]. Moreover, the inhibition is -2.27% in experiment [7]; 2.12% in [8]; 10.1% in experiment [9]; 0.45% in experiment [10]; -6.6% in experiment [11]; -3.23% in experiment [12]. In addition, the inhibition in experiment [13] was -0.18%; in experiment [14], -0.76%; in experiment [15], 1.16%; in experiment [16], -1.75%; in experiment [17], 2.02%; in experiment [18], 0.82%. The inhibition came to 0.95% in [19] and 0.5% in [20].
Turning to `c1ccc(Oc2ccc(Nc3ncc(-c4ccccc4)o3)cc2)cc1`, the inhibition is 0.05% in experiment [1]; 0.39% in experiment [2]; 0.18% in experiment [3]; 0.15% in [4]; -0.09% in [5]; 1.21% in [6]. Also, the inhibition in experiment [7] was 2.54%; in experiment [8] it was 0.81%; in experiment [9], 2.37%; in [10], 2%; in experiment [11], -0.31%; in [12], 1.06%. Further, the inhibition was 0.44% in experiment [13]; 3.62% in experiment [14]; 0.98% in experiment [15]; 3.6% in experiment [16]; 1.31% in experiment [17]; 3.78% in [18]. Also, the results for the inhibition in experiment [19] and in experiment [20] were 0.11% and -0.31%, respectively.
For `O=C1NC(=O)C(c2cccc(Cl)c2)=C1Nc1ccc(Cl)c(C(=O)O)c1`, the inhibition in experiment [1] turned out to be 0.08%; in experiment [2], 1.15%; in experiment [3] it was 1.52%; in experiment [4] it was 0.7%; in experiment [5], 1.61%; in experiment [6] it was 0.58%. The inhibition in [7] is 4.67%; in [8], 8.66%; in experiment [9] it was 13.2%; in [10], 9.31%; in experiment [11], 1.43%; in experiment [12], 4.38%. The inhibition in [13] was 0.15%; in [14], -0.05%; in [15] it was 3.03%; in [16], 2.1%; in experiment [17] it was 2.51%; in experiment [18], 2.85%. The results for the inhibition in experiment [19] and in [20] were 0.51% and 1.96%, respectively.
With `FC(F)(F)c1cccc(Nc2nccc(-c3cnn4nc(-c5ccccc5)ccc34)n2)c1`, the inhibition in [1] is 0.83%; in experiment [2], 0.65%; in experiment [3] it was 0.62%; in [4] it was 1.58%; in experiment [5], 0.22%; in experiment [6], -2.03%. Also, the inhibition is -2.23% in [7]; -0.87% in experiment [8]; 4.12% in [9]; 6.07% in [10]; -4.69% in experiment [11]; -0.12% in experiment [12]. Also, the inhibition worked out at 0.14% in [13]; 0.03% in experiment [14]; 1.36% in experiment [15]; 0.17% in experiment [16]; 1.71% in [17]; 0.86% in [18]. Besides, the inhibition turned out to be 1.59% in [19] and 0.67% in experiment [20].
